GLD-1 RNA inh: GLD-1-TGE RNA interaction inhibition (C. elegans) | purified GLD-1 + fluorescein TGE RNA, fluorescence polarization | Q17339 | inhibition, % at 5.96 µM | hit rate 0.44% among 320,000;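 active = percent inhibition above a per-plate cutoff, the plate mean of test compounds plus 3 SD, cut at about 30% in these data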
EBV gp42 block: inhibitors of Epstein-Barr virus glycoprotein 42; Q1HVG2; Fluorescence polarization binding assay, mP read-out; inhibition, % (tested at 21.74 µM); hit rate 0.42% among 220,000; AID 1085; in the data active = inhibition above about 50%
E coli Lon inh: inhibits E. coli Lon protease; P0A9M0; purified E. coli Lon protease, fluorescence polarization; inhibition, % at 7.94 µM; hit rate 0.42% among 360,000; AID 602123; in the data active = inhibition above about 13%, passing the limit was not always enough
Bcl-xL primary: inhibitors of human Bcl-xL; Q07817; GST-Bcl-xL / FITC-Bim BH3 peptide fluorescence polarization; inhibition, % at 10.9 µM; hit rate 0.7% among 320,000;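 active = inhibition above the mean of all tested compounds plus 3 SD, cutoff set per campaign, cut at about 30% in these data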;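 also: inhibitors lower millipolarization by displacing the labeled peptide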
Target sequence (Q07817 whole entry, looked up): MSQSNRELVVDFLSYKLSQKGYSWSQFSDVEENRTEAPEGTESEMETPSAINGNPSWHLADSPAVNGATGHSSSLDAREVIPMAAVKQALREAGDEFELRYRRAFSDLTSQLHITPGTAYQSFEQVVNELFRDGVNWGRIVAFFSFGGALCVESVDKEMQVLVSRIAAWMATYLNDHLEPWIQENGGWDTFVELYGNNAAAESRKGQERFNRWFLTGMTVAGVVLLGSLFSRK
MCL1 BIM primary: inhibitors of human MCL1 binding to BIM-BH3 peptide; Q07820; inhibition, % at 10.9 µM; hit rate 0.68% among 320,000; GST-MCL1 / FITC-Bim-BH3 fluorescence polarization; AID 2057;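 active = inhibition above the mean inhibition of all tested compounds plus 3 SD, set per campaign, cut at about 40% in these data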;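 also: higher means more loss of mP so more displacement of Bim peptide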
Target sequence (Q07820 whole entry, looked up): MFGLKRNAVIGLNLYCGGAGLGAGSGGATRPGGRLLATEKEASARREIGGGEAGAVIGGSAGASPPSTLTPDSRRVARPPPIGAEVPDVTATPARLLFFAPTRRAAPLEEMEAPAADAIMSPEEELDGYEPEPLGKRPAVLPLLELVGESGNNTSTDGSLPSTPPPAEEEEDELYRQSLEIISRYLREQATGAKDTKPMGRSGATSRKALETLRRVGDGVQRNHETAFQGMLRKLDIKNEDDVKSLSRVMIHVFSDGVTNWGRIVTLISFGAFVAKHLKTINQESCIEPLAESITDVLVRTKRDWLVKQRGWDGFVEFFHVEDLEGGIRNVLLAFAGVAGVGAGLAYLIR
MEX-5 binding: C. elegans MEX-5 TCR-2 RNA binding activity | MEX-5/FITC-TCR2 RNA binding, fluorescence polarization; active compounds read low | Q9XUB2 | activity score (negative = inhibition of binding), % at 10 µM | hit rate 0.38% among 300,000 | AID 1832;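 active = inhibition past about -25% in most replicates, and total fluorescence under double the plate's negative control median, limit read from the data; inconclusive = replicates evenly split on the limit, or fluorescence at least double controls; inactive = too little inhibition in most replicates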
A number is an active result; i = inactive; ? = inconclusive; nt = no result shown. Sampled rows, rich in hits. Any-hit rate of the full collection: about 1.5%.

SMILES	GLD-1 RNA inh	EBV gp42 block	E coli Lon inh	Bcl-xL primary	MCL1 BIM primary	MEX-5 binding
COc1cc(C(CC(=O)N2CCOCC2)c2c(OC)cc(OC)c3ccc(=O)oc23)cc(OC)c1OC (stereo not given)	i	i	i	i	i	i
Oc1c(Br)cc(/C=N/n2c(-c3ccccc3)n[nH]c2=S)c(Br)c1O	i	nt	nt	60.2	108.1	-52.0
CC(OC(=O)c1c2c(nc3ccccc13)/C(=C\c1ccc3c(c1)OCO3)CCC2)C(=O)Nc1ccc(S(N)(=O)=O)cc1 (stereo not given)	nt	149	77	nt	nt	nt
CN(C)CCNC(=O)c1onc(CSc2nc3ccccc3[nH]2)c1C(=O)NCCN(C)C	i	nt	i	i	i	i
O=C(C1=NN(c2ccccc2)C2C(=O)N(c3ccc(Cl)cc3)C(=O)C12)c1ccccc1 (stereo not given)	i	67	i	46	i	nt
C=CC1=C2C=C(C3CC3)N(CCCN(CC)CC)C=C2C(=O)C(C)(OC(=O)c2ccco2)C1=O (stereo not given)	i	nt	i	40.6	i	i
Cc1cc(C)c(S(=O)(=O)NCc2ccc3c(c2)cc(C)n3C)c(C)c1	i	i	i	i	i	i
Cn1c(N)c(C(=O)COC(=O)c2cc(-c3ccco3)nc3ccccc23)c(=O)n(Cc2ccccc2)c1=O	i	i	nt	i	43	i
CCCNC(=O)CCn1nc(-c2ccc(C)cc2)c2ccccc2c1=O	i	nt	i	34	i	i
Cc1c(C)n(CCC#N)c2ccccc12	i	i	i	i	i	i
CCn1c(C)cc(/C=C2/NC(=O)N(c3ccccc3)C2=O)c1C	i	i	i	30.8	i	i
O=C(O)C1Nc2c(C(F)(F)F)ccc(Cl)c2C2C=CCC12 (stereo not given)	i	nt	i	38.5	47.6	i
CCn1c2ccccc2c2cc(NC(=O)c3coc(=O)c(Br)c3)ccc21	i	97.4	i	i	i	?
CCc1cc(=O)oc2cc(OCC(=O)NCCCN3CCOCC3)c(Cl)cc12	i	nt	i	i	i	i
O=C(COc1cccc2cccnc12)NNC(=O)Nc1ccccc1	i	i	i	i	i	i
O=C(CSc1nnc(-c2ccncc2)n1CC1CCCO1)Nc1nccs1 (stereo not given)	47	i	i	i	i	i
COc1ccccc1Cn1c(=S)[nH]c2cc(C(=O)N3CCCC3)ccc2c1=O	i	nt	i	i	i	i
Cc1[nH]n(C(N)=S)c(=O)c1N=Nc1cccc([N+](=O)[O-])c1C	i	nt	i	i	i	i
Clc1cccc(CSc2nc3ccncc3[nH]2)c1	i	i	i	i	i	-52
O=C(Cn1cnc2c(NCc3ccccc3)ncnc21)NCc1ccccn1	nt	nt	i	nt	nt	nt
CCn1c2ccccc2c2cc(NC(=O)c3ccc(=O)oc3)ccc21	i	127.0	i	i	i	i
COc1ccc(NC(=O)NC(=O)c2cc(OCC(F)(F)F)ccc2OCC(F)(F)F)cc1	i	74	i	i	i	i
C=CCn1c(COc2ccc(OC)cc2)nnc1SC(C)C(=O)NC1CC1 (stereo not given)	i	nt	i	i	i	nt
CCOC(=O)C(=O)Cc1nc2ccccc2s1	46	i	i	i	i	i
CCOC(=O)c1sc(NC(=O)COC(=O)CNC(=O)C2CCCCC2)c(C(=O)OCC)c1C	i	i	i	i	i	i
SMILES	GLD-1 RNA inh	EBV gp42 block	E coli Lon inh	Bcl-xL primary	MCL1 BIM primary	MEX-5 binding
CC1=NN(C(N)=S)C(=O)C1N=Nc1cccc(C(=O)O)c1 (stereo not given)	nt	nt	i	nt	nt	-30.0
CCCCn1nnnc1SCC(=O)Nc1cccc(C)n1	i	i	i	i	i	i
CC(C)(C)c1ccc(/C=C2\Oc3cc(O)ccc3C2=O)cc1	i	nt	i	i	i	-27.5
C/C(=N\N1CCN(C2c3ccccc3-c3ccccc32)CC1)c1ccncc1	i	117	i	i	i	i
O=C(c1ccc([N+](=O)[O-])cc1)n1nc(-c2ccccc2)nc1NCc1ccc(F)cc1	i	i	i	38	i	i
COc1ccc(C(=O)Nc2cc(C(C)=O)c(C)oc2=O)cc1	i	i	i	i	i	i
Cc1cccc(C(=O)NNC2=CC(=O)CC(C)(C)C2)c1O	i	i	i	i	i	i
Cc1ccc2nc(/C(C#N)=C\c3ccc([N+](=O)[O-])o3)[nH]c2c1	i	i	i	i	i	i
Brc1ccc(C2Nc3cccc4cccc(c34)N2)cc1	nt	nt	i	nt	nt	nt
CCC12CCCN3CCc4c(n(c5ccccc45)C(O)(C(=O)OC)C1)C32 (stereo not given)	i	i	i	31	i	i
CCOC(=O)C1=C(CSc2nc(CC)c(C)cc2C#N)OC(N)=C(C#N)C1c1ccc(OC)cc1 (stereo not given)	i	i	i	i	i	i
Cc1ccc(C(=O)NN2C(=O)/C(=C/c3cccn3C)SC2=S)cc1	i	i	i	i	i	i
Cc1cccn2c(=O)c(C=O)c(N3CCN(C)CC3)nc12	i	nt	i	i	i	i
CCOC(=O)c1c(NC(=O)CC2Nc3ccccc3NC2=O)sc(C)c1C (stereo not given)	i	i	i	i	i	-35
COc1ccccc1NC(=O)/C(C#N)=C/c1cc([N+](=O)[O-])ccc1N1CCCC1	i	161	i	i	i	-83
CC(=O)NCCNc1ccc([N+](=O)[O-])cn1	i	i	i	i	i	i
O=C(CC1Nc2ccccc2NC1=O)Nc1cc(Cl)cc(Cl)c1 (stereo not given)	i	i	i	i	i	?
CC(=O)NN1C(=O)/C(=C\c2ccc(O)cc2)SC1=S	i	i	i	i	i	?
CN(C)c1ccc(/C=C2\CCC/C(=C\c3ccccc3)C2=O)cc1	i	119	i	i	i	i
Cn1c(SCCN2CCCC2)nnc1C1CCN(S(=O)(=O)c2ccc(F)cc2)CC1	i	nt	i	i	i	i
CN1CCN(c2ncnc3c2[nH]c2ccc(F)cc23)CC1	i	i	i	i	i	i
O=[N+]([O-])c1ccc(/C=N/n2c(CO)nc3ccccc32)s1	i	53	i	i	i	-35
CCS(=O)(=O)N1N=C(c2cccc(NS(C)(=O)=O)c2)CC1c1ccc(C)cc1 (stereo not given)	i	i	i	i	i	i
COc1ccc(C2CC(c3cccc([N+](=O)[O-])c3)=NN2/C(C)=C/C(C)=O)cc1 (stereo not given)	nt	nt	i	nt	nt	nt
CCn1c(=O)c(C(=O)NNC(=O)c2ccccc2Cl)c(O)c2ccccc21	i	nt	i	i	i	i
O=C1CCNc2c(Cl)cc(Cl)cc21	i	71.3	i	31.6	i	i
CCN1/C(=C\C(=S)Nc2ccccc2)Sc2ccccc21	i	i	i	i	i	i
CNC(=O)/C(C#N)=C/c1c(N(Cc2ccccc2)Cc2ccccc2)nc2c(C)cccn2c1=O	i	i	i	154.2	i	i
Cc1cc(C)c(C#N)c(SCC(=O)N2CCN(Cc3ccccc3)CC2)n1	i	i	i	i	i	i
CC(=O)NCCNc1ccc([N+](=O)[O-])cc1C#N	i	i	i	i	i	-41

Compound activity deposited in PubChem by several laboratories.
